Measurements as given in PubChem BioAssay AID1224864 (Chung Lab, Department of Pediatrics, Emory University, 2016).
Values joined by “and” are separate entries in the source; they are usually repeats but may differ in a detail not shown here. Equal entries are not always repeated. About 20 (1%) of roughly 2,000 compounds were called active. The rule behind the calls is not given here. For the sample, actives were picked, then their nearest neighbours and some compounds at random.

The molecules below were run against Cystic fibrosis transmembrane conductance regulator (Homo sapiens) (UniProt P13569) (assay: F508del-CFTR plasma membrane relocalization enhancers – imaging, HeLa, high-content microscopy, immunofluorescence, primary screen (AID 1224864;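 note: HeLa cells stably expressing F508del-CFTR stained with 3G11 antibody against NBD1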;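 for plasma membrane CFTR intensity: mean immunofluorescence in a thin cell-margin band taken as plasma membrane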)). Details: PM immunofluorescence imaging, 24 h, at 10 µM, stronger effect = higher value, relative to vehicle wells set at 100; total CFTR intensity: measured here: total cellular F508del-CFTR signal.
Chain of Cystic fibrosis transmembrane conductance regulator (Homo sapiens) (P13569 whole entry, looked up, stated change not applied): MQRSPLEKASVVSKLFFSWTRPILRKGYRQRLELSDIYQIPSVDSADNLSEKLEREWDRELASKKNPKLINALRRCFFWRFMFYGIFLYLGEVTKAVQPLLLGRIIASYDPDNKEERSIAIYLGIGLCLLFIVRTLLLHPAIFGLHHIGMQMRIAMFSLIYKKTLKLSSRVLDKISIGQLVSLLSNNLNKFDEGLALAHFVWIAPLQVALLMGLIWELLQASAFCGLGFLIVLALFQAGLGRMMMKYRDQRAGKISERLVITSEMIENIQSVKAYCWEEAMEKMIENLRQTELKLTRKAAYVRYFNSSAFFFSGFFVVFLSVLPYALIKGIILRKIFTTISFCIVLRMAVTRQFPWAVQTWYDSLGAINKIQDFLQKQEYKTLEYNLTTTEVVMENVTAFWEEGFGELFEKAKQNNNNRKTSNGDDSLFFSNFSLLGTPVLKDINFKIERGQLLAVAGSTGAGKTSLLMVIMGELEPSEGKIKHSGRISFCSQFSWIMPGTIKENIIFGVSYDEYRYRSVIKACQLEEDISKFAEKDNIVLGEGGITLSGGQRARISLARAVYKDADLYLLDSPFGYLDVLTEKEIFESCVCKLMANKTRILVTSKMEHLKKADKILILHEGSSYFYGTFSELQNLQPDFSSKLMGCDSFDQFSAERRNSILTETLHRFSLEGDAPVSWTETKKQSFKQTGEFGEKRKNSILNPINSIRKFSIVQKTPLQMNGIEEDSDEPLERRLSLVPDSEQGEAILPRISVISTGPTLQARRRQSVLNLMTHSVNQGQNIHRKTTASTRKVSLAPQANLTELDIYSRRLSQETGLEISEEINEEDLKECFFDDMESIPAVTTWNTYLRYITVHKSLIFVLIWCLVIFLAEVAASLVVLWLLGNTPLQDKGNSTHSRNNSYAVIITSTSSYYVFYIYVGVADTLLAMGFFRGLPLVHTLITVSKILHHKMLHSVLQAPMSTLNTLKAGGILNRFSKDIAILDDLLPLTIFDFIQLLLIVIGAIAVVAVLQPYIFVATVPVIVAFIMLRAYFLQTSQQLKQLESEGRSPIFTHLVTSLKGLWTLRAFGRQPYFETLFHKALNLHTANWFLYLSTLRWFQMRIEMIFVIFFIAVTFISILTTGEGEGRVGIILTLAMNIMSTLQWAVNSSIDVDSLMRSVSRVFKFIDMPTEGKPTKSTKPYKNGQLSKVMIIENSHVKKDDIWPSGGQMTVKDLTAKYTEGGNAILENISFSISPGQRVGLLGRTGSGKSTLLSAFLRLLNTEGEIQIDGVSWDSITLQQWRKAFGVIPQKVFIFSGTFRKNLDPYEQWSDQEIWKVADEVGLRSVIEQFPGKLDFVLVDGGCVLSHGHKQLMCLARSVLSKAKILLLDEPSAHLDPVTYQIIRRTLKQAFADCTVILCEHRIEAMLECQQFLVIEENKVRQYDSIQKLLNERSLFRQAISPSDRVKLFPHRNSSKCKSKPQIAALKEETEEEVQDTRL
In the case of `CC1CCCc2sc3ncn(N)c(=N)c3c21` (stereo not drawn), the plasma membrane CFTR intensity is reported as 71% (inactive) and the total CFTR intensity is reported as 71%.
With `O=C(Nc1cccc(-c2nc3ncccc3o2)c1)c1ccccc1` the plasma membrane CFTR intensity was 68% (inactive) and the total CFTR intensity was 72%.
In the case of `CC(=O)Nc1nc(CCC(C)C)cc2c1c(=O)oc1ccccc12`, the plasma membrane CFTR intensity is reported as 77% (inactive) and the total CFTR intensity is reported as 80%.
`CC(=O)N1CC23C=CC(CC2CC12CCCCCC2)O3` (stereo not drawn) was tested, and the plasma membrane CFTR intensity was 73% (inactive) and the total CFTR intensity was 77%.
With `Cc1coc2cc3oc(=O)c(CCC(=O)O)c(C)c3cc12` the plasma membrane CFTR intensity was 105% (inactive) and the total CFTR intensity was 107%.
`CCCC1O[C@@H]2C[C@H]3[C@@H]4CCC5=CC(=O)C=C[C@]5(C)[C@H]4[C@@H](O)C[C@]3(C)[C@]2(C(=O)CO)O1` (stereo partly drawn) was tested, and the plasma membrane CFTR intensity was 123% (active) and the total CFTR intensity was 137%.
In the case of `O=C(CCCC(=O)OCC1CCCO1)OCC1CCCO1` (stereo not drawn), the plasma membrane CFTR intensity is reported as 84% (inactive) and the total CFTR intensity is reported as 84%.
With `CC1=CC(C)(C)N2C(=O)C3(NCCc4c3[nH]c3ccccc43)c3cc(C)cc1c32` (stereo not drawn) the plasma membrane CFTR intensity was 108% (active) and the total CFTR intensity was 129%.
For `CC(=O)Nc1nnc(S(N)(=O)=O)s1`, the plasma membrane CFTR intensity was 87% (inactive) and the total CFTR intensity was 89%.
In the case of `COc1ccc(CC(=O)c2c(O)cc(O)cc2O)cc1OC`, the plasma membrane CFTR intensity is reported as 83% (inactive) and the total CFTR intensity is reported as 82%.
In the case of `O=C(NCc1ccc2c(c1)OCO2)c1ccc2c(c1)OCCO2`, the plasma membrane CFTR intensity is reported as 80% (inactive) and the total CFTR intensity is reported as 80%.
With `CC(NC(=O)c1cccnc1)C(=O)O` (stereo not drawn) the plasma membrane CFTR intensity was 75% (inactive) and the total CFTR intensity was 73%.
In the case of `N#C/C(C(N)=O)=c1/ccc2c(c1)N1C3=C(CCCC3)CC3CCCCC31N=2` (stereo not drawn), the plasma membrane CFTR intensity is reported as 109% (active) and the total CFTR intensity is reported as 123%.
`Cc1cc(O)c2/c(=N/N)c(-c3csc(C)n3)coc2c1` was tested, and the plasma membrane CFTR intensity was 69% (inactive) and the total CFTR intensity was 71%.
In the case of `COc1cc(-c2nnc(-c3cccs3)o2)cc(OC)c1OC`, the plasma membrane CFTR intensity is reported as 96% (inactive) and the total CFTR intensity is reported as 87%.
`O=C(Oc1ccc2c3c(c(=O)oc2c1)CCCC3)c1ccco1` was tested, and the plasma membrane CFTR intensity was 89% (inactive) and the total CFTR intensity was 85%.
In the case of `COc1cccc(CC2CC(=O)N(c3ccc4c(C)cc(=O)oc4c3)C2=O)c1` (stereo not drawn), the plasma membrane CFTR intensity is reported as 77% (inactive) and the total CFTR intensity is reported as 83%.
With `CCN(CC)CCCNC(=O)C1c2ccccc2Oc2ccccc21` the plasma membrane CFTR intensity was 84% (inactive) and the total CFTR intensity was 85%.
For `O=C(COc1ccccc1)N1CCN(c2ccccc2)CC1`, the plasma membrane CFTR intensity was 88% (inactive) and the total CFTR intensity was 85%.
With `COc1ccc(C2C(C(=O)c3ccco3)=C(O)C(=O)N2CC2CCCO2)cc1` (stereo not drawn) the plasma membrane CFTR intensity was 79% (inactive) and the total CFTR intensity was 83%.
With `O=C(O)CCCN1C(=O)NC2NC(=O)NC21` (stereo not drawn) the plasma membrane CFTR intensity was 91% (inactive) and the total CFTR intensity was 95%.
With `CC(C)(C)c1csc(N/N=C/c2cccnc2)n1` the plasma membrane CFTR intensity was 93% (inactive) and the total CFTR intensity was 92%.
`O=C(Oc1ccccc1)Oc1ccc2c(c1)oc(=O)c1ccccc12` was tested, and the plasma membrane CFTR intensity was 120% (active) and the total CFTR intensity was 140%.
For `CCNC(=O)C(Cc1ccccc1)NC(=O)OCc1ccccc1` (stereo not drawn), the plasma membrane CFTR intensity was 81% (inactive) and the total CFTR intensity was 80%.
In the case of `CC1(C)O[C@@H]2C[C@H]3[C@@H]4CCC5=CC(=O)C=C[C@]5(C)[C@@]4(F)[C@@H](O)C[C@]3(C)[C@]2(C(=O)CO)O1`, the plasma membrane CFTR intensity is reported as 109% (inactive) and the total CFTR intensity is reported as 114%.
In the case of `CC12CCCCN1CCCc1c2[nH]c2ccccc12` (stereo not drawn), the plasma membrane CFTR intensity is reported as 104% (inactive) and the total CFTR intensity is reported as 100%.
`O=C(CN1C(=O)c2ccccc2C1=O)Nc1cccc([N+](=O)[O-])c1` was tested, and the plasma membrane CFTR intensity was 90% (inactive) and the total CFTR intensity was 91%.
With `O=C(Cc1ccccc1)NNC(=O)Cc1ccccc1` the plasma membrane CFTR intensity was 74% (inactive) and the total CFTR intensity was 77%.
With `CCOC(=O)c1ccccc1NC(=O)c1ccc(F)cc1` the plasma membrane CFTR intensity was 101% (inactive) and the total CFTR intensity was 103%.
With `S=C(c1ccc2c(c1)OCO2)N1CCCCC1` the plasma membrane CFTR intensity was 83% (inactive) and the total CFTR intensity was 85%.
In the case of `O=C(CCCCC(=O)NC1CCCC1)NC1CCCC1`, the plasma membrane CFTR intensity is reported as 90% (inactive) and the total CFTR intensity is reported as 90%.
`CCN(CC)CCNc1ccc(CO)c2sc3ccccc3c(=O)c12` was tested, and the plasma membrane CFTR intensity was 207% (active) and the total CFTR intensity was 238%.
For `CC(C)C(CCN1C(=O)CCC1=O)C1CCOC(C)(C)C1` (stereo not drawn), the plasma membrane CFTR intensity was 87% (inactive) and the total CFTR intensity was 90%.
With `N#C/C(=C/c1ccccc1)C(=O)NCc1ccccc1` the plasma membrane CFTR intensity was 124% (active) and the total CFTR intensity was 125%.
With `O=C(NCC1CCCO1)c1ccc(OC2CCN(C(=O)C3CC3)CC2)cc1` (stereo not drawn) the plasma membrane CFTR intensity was 83% (inactive) and the total CFTR intensity was 76%.
In the case of `CC(=O)[C@@]1(O)CC[C@H]2[C@@H]3CCC4=CC(=O)CC[C@]4(C)[C@H]3CC[C@@]21C`, the plasma membrane CFTR intensity is reported as 88% (inactive) and the total CFTR intensity is reported as 89%.
In the case of `CC[N+]1(C)CC2CCC(C)(C1)C2(C)C` (stereo not drawn), the plasma membrane CFTR intensity is reported as 72% (inactive) and the total CFTR intensity is reported as 75%.
`O=C(/C=C/c1ccccc1)NCC1(c2ccccc2)CCOCC1` was tested, and the plasma membrane CFTR intensity was 87% (inactive) and the total CFTR intensity was 84%.
`CCCCOc1cc(C(=O)NCCN(CC)CC)c2ccccc2n1` was tested, and the plasma membrane CFTR intensity was 105% (inactive) and 91% (inactive) and the total CFTR intensity was 109% and 93%.
For `COC(=O)CN1CC(=O)N(c2ccccc2)C1=S`, the plasma membrane CFTR intensity was 83% (inactive) and the total CFTR intensity was 81%.
In the case of `COc1ccc(CCNC(=S)NC(=O)/C=C/c2ccc(C)cc2)cc1OC`, the plasma membrane CFTR intensity is reported as 82% (inactive) and the total CFTR intensity is reported as 81%.
With `CC(=O)NC(Cc1ccccc1)C(=O)OCC(=O)c1ccccc1` (stereo not drawn) the plasma membrane CFTR intensity was 77% (inactive) and the total CFTR intensity was 78%.
`Cc1cc(O)c(C(=O)Cc2csc(C)n2)c(O)c1` was tested, and the plasma membrane CFTR intensity was 110% (active) and the total CFTR intensity was 127%.
For `CC1=C/C(=N\N=C2/NC(=O)C(CC(=O)Nc3ccccc3F)S2)CC(C)(C)C1` (stereo not drawn), the plasma membrane CFTR intensity was 65% (inactive) and the total CFTR intensity was 65%.
